Results reported in PubChem BioAssay AID652068 (The Scripps Research Institute Molecular Screening Center, 2013).
The campaign covered roughly 4,300 compounds. About 4,000 (93%) were called active.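 How the source made its calls: active means inhibition above its plate's cutoff, the mean test-well inhibition plus 3 SD (cut at about 4.8% in these data); inactive means the rest.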 The set was probably picked from earlier hits. These entries were drawn from the full list.

experiment: DNA CAG/GTC dye complex inhibitors – biochemical, fluorescence, TO-PRO-1 dye, d(CAG) DNA oligo, counter-screen for rCAG RNA repeat binder project (AID 652068); settings: d(CAG) DNA oligo TO-PRO-1 dye displacement, at 3 µM, active compounds read high;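 further: 0% = DNA dye mix with DMSO and 100% = 100 µM mitoxantrone; hits displace the dye from DNA and so lower well fluorescence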

Compound | inhibition
COC(=O)c1ccc(COc2ccc(/C=C/C(=O)c3ccc(OC)c(CSCC(=O)O)c3)cc2OC)cc1 | 24.1% (active)
O=C(COc1ccc([N+](=O)[O-])cc1)Nc1cccc(C(=O)Nc2ccccc2C(=O)O)c1 | 24.8% (active)
O=C(NC(=S)Nc1ccccc1C(=O)O)c1ccc(-c2ccc(Br)cc2)o1 | 40.4% (active)
Cc1ccc(NC(=S)NNC(=O)CSc2nnc(SCc3ccccc3Cl)s2)cc1 | 18.8% (active)
COc1ccc(C(=O)Nc2cccc(/C=C(/CCC(=O)O)c3nc4ccccc4s3)c2)cc1 | 33.5% (active)
COc1cc(C(=O)Nn2c(O)c(C3=c4ccccc4=NC3=O)sc2=S)ccc1O | 8.15% (active)
Cc1ccc(Sc2cc(C(=O)c3ccccc3C(=O)O)ccc2[N+](=O)[O-])cc1 | 29.8% (active)
Cc1sc2nc(SCC(=O)c3ccc(O)c(O)c3)n(Cc3ccco3)c(=O)c2c1C | 31.4% (active)
COc1ccc(C(=O)/C=C/c2ccc(-c3ccccc3)cc2)cc1CSCC(=O)O | 50.7% (active)
Cc1ccc(N=C2NC(=O)/C(=C/C=C/c3ccco3)S2)cc1C | 23.8% (active)
N#Cc1c(NC(=O)C2CC(Cl)=CCC2C(=O)O)sc2c1CCCCC2 (stereo unspecified) | 9.19% (active)
O=C(O)c1cccc(NC(=O)c2cc(-c3cccc(Cl)c3)nc3ccccc23)c1 | 14.3% (active)
O=C(N/N=C/c1cc(Cl)cc([N+](=O)[O-])c1O)C(O)(c1ccccc1)c1ccccc1 | 17.8% (active)
CCOc1ccc(C(=O)Nc2ccc(S(=O)(=O)Nc3cc(C)on3)cc2)cc1 | 6.38% (active)
Cc1ccccc1S(=O)(=O)N1[C@@H](c2cccc(Cl)c2)C(C(=O)O)=CC[C@H]1c1ccc(Cl)cc1 | 53.5% (active)
COc1ccccc1C1C(C#N)=C(N)Oc2c1c(-c1ccccc1)nn2-c1ccccc1 (stereo unspecified) | 12% (active)
COc1ccc(Cc2nnc(SCC(=O)Nc3ccc(C)c(Cl)c3)[nH]c2=O)cc1 | 24.4% (active)
N#Cc1c(-c2ccccc2)nc(SCc2cccc(C(F)(F)F)c2)[nH]c1=O | 50% (active)
CCOC(=O)c1c(NC(=O)C2CC=CCC2C(=O)O)sc(C)c1CC (stereo unspecified) | 5.11% (active)
CCC(C)Cn1c(O)cc2nn(-c3nc4ccccc4s3)c(=O)c-2c1C (stereo unspecified) | 30.4% (active)
CCc1nnc(NS(=O)(=O)c2ccc(N=Cc3c(C)[nH]n(-c4ccc(C)cc4)c3=O)cc2)s1 | 32.2% (active)
CCn1cc(C(=O)NCC2COc3ccccc3O2)c2cc(OC)c(OC)cc2c1=O (stereo unspecified) | 0.88% (inactive)
CC1(C(=O)NS(=O)(=O)Cc2cccc(Cl)c2)CCN1C(=O)Cc1ccc(Cl)cc1Cl (stereo unspecified) | 36.2% (active)
Cc1ccc([C@@H]2CC=C(C(=O)O)[C@H](c3cccc(Cl)c3)N2S(=O)(=O)c2ccc(C)cc2)cc1 | 41.1% (active)
Cc1cc(C)cc(Oc2c(C(F)(F)F)oc3cc(OCC(=O)O)ccc3c2=O)c1 | 4.02% (inactive)
O=C(COc1ccccc1Cl)Nc1ccc(C(=O)c2ccc(C(=O)O)cc2)cc1 | 3.95% (inactive)
